Assay in all cases: DAPPL (digital affinity profiling via proximity ligation, sequencing); 10 mM Tris-HCl pH 7.5, 50 mM NaCl, 1 mM DTT, 4% glycerol, room temperature, 30 min; GST-TFs on glutathione beads, 16-mer random dsDNA library, 0.1% formaldehyde crosslink after washing; high values mean tight binding
One assay has as its target T1, FLI1 (Homo sapiens, UniProt Q01543 1-452).
T1 sequence: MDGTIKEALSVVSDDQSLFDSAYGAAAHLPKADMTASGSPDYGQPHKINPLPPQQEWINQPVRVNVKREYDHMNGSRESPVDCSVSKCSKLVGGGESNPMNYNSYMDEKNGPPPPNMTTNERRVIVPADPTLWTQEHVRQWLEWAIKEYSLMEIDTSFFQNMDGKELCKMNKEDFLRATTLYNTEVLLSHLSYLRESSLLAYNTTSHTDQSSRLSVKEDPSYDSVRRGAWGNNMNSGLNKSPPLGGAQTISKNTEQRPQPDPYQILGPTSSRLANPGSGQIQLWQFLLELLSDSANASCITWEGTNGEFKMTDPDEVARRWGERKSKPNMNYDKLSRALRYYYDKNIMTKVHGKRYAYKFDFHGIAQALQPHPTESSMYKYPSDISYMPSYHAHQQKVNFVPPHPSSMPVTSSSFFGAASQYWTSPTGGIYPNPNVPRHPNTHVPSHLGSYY
Particulars: protein: recombinant; tags: N-terminal GST; dsDNA, one strand shown. The method, boiled down:
(§1)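 The binding signal reported is, for every hexamer, its read frequency for a factor over its read frequency for the tag-only sample. Reads came from pools of yeast-expressed, GST-fused human transcription factors on glutathione beads, barcoded with DNA and mixed with that sample, which were incubated with 200 nmole of a random double-stranded 16-mer DNA library in Tris/NaCl/DTT/glycerol buffer at room temperature for 30 min. After washing, the pools were crosslinked with 0.1% formaldehyde, proximity-ligated with BsaI/T4 ligase for 1 h at 37 °C, PCR-amplified and sequenced on an Illumina NextSeq500.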

The target of the next assay is T2, ELK1 (Homo sapiens, UniProt P19419 1-428).
T2 sequence: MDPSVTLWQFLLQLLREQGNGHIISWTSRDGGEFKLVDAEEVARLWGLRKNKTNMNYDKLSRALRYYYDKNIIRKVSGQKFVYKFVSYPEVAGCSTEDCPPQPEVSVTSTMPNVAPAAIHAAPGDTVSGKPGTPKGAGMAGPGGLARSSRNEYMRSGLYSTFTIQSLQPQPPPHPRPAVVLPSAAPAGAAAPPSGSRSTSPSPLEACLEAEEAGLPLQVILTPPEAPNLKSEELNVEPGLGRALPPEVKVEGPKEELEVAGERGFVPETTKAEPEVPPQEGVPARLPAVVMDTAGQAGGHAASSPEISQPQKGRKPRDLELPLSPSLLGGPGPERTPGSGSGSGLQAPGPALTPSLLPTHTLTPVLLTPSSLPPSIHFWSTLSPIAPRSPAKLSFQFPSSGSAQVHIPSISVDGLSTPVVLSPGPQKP
To be noted: protein: recombinant; tags: N-terminal GST; dsDNA, one strand shown. The method, boiled down:
as §1

The target in another assay is T3, GABPA (Homo sapiens, UniProt Q06546 1-454).
T3 sequence: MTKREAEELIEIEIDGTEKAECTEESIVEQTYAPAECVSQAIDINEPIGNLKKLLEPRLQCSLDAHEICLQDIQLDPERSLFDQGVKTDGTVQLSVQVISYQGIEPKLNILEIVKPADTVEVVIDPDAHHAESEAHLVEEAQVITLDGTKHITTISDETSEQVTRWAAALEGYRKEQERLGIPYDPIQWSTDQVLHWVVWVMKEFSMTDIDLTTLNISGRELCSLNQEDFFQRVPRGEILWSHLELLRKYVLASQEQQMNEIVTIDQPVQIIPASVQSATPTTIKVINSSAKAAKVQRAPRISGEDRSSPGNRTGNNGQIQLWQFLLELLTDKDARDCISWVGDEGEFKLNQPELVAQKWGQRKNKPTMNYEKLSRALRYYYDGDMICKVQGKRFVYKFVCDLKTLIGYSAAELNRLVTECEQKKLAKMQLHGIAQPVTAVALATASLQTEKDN
Particulars: protein: recombinant; tags: N-terminal GST; dsDNA, one strand shown. The method, boiled down: as §1

A further assay deals with T4, ERG (Homo sapiens, UniProt P11308 1-479).
T4 sequence: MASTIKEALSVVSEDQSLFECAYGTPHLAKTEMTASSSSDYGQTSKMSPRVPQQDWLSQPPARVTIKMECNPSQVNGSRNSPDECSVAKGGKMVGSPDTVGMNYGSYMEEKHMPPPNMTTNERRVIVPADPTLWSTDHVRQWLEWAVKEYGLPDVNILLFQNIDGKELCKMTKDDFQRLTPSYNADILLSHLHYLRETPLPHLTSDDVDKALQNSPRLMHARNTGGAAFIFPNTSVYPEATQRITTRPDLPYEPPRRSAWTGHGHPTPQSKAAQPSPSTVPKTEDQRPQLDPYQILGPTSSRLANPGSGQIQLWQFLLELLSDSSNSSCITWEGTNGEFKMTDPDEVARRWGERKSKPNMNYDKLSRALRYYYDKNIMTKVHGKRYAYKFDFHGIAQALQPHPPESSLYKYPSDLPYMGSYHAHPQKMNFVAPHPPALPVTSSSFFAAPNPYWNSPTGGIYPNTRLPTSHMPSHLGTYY
Particulars: protein: recombinant; tags: N-terminal GST; dsDNA, one strand shown. The method, boiled down: as §1

Another assay concerns the target ELF1 (Homo sapiens, UniProt P32519 1-619). Particulars: protein: recombinant; tags: N-terminal GST; dsDNA, one strand shown. The method, boiled down: as §1
The target in a further assay is T5, EHF (Homo sapiens, UniProt Q9NZC4 1-300).
T5 sequence: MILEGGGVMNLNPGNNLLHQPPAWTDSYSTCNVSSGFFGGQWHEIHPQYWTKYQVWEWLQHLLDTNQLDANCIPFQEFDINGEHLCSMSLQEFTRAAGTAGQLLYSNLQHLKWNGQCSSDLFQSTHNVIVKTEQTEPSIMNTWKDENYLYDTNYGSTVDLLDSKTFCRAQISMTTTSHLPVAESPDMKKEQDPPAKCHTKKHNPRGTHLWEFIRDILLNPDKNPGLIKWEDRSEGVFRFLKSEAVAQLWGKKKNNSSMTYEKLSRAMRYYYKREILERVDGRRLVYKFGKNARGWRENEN
Particulars: protein: recombinant; tags: N-terminal GST; dsDNA, one strand shown. The essentials:
as §1

A further assay concerns the target SPI1 (Homo sapiens, UniProt P17947 1-270). To be noted: protein: recombinant; tags: N-terminal GST; dsDNA, one strand shown. The essentials:
as §1

The target in the next assay is SPIB (Homo sapiens, UniProt Q01892 1-262). To be noted: protein: recombinant; tags: N-terminal GST; dsDNA, one strand shown. The essentials: as §1
Chain of SPIB (Q01892 whole entry): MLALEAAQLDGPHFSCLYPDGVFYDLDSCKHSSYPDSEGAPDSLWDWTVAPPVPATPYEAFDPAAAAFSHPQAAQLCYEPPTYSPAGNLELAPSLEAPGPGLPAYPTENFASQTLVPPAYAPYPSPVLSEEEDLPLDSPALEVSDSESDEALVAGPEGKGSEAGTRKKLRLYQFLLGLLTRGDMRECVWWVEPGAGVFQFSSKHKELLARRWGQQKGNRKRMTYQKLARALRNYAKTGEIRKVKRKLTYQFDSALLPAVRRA
In another assay the target is T6, ELK3 (Homo sapiens, UniProt P41970 1-407).
T6 sequence: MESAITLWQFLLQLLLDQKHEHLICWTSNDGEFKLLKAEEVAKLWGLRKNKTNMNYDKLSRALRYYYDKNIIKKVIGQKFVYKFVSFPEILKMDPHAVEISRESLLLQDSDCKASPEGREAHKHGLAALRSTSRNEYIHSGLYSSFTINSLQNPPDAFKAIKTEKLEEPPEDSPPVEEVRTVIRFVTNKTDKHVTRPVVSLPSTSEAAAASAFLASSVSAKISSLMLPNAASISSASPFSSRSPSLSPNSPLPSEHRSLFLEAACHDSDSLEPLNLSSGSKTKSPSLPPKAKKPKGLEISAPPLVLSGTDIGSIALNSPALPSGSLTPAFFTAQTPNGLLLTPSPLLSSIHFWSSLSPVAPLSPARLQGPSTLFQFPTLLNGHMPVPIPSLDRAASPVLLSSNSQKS
Particulars: protein: recombinant; tags: N-terminal GST; dsDNA, one strand shown. The method, boiled down:
as §1

The target in the next assay is T7, FEV (Homo sapiens, UniProt Q99581 1-238).
T7 sequence: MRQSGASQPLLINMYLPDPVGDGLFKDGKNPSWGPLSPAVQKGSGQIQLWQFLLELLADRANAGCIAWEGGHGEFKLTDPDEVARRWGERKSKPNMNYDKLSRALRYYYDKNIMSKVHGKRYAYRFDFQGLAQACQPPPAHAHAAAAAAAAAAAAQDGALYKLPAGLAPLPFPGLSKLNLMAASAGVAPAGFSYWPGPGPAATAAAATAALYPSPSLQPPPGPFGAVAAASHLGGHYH
Particulars: protein: recombinant; tags: N-terminal GST; dsDNA, one strand shown. The essentials: as §1

For the next assay, the target named is ETV5 (Homo sapiens, UniProt P41161 1-510). To be noted: protein: recombinant; tags: N-terminal GST; dsDNA, one strand shown. The essentials: as §1
Chain of ETV5 (P41161 whole entry): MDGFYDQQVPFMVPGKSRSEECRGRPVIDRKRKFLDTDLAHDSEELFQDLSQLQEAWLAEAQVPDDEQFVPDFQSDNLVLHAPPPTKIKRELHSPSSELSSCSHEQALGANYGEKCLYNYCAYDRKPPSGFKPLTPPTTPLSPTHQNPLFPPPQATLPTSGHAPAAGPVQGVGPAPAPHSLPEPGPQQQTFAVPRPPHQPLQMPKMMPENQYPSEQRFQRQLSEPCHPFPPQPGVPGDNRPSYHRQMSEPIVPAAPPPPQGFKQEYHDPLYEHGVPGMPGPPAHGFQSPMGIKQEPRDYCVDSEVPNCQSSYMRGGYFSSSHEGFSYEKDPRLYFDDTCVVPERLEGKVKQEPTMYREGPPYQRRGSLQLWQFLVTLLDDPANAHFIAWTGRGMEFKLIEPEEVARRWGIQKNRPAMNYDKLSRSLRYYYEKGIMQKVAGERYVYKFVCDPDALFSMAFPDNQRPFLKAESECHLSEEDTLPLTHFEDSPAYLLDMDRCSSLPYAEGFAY
For a further assay, the target named is HSF1 (Homo sapiens, UniProt Q00613 1-529). Particulars: protein: recombinant; tags: N-terminal GST; chain copies: 3; dsDNA, one strand shown. The essentials:
as §1

Another assay has as its target T8, SPIC (Homo sapiens, UniProt Q8N5J4 1-248).
T8 sequence: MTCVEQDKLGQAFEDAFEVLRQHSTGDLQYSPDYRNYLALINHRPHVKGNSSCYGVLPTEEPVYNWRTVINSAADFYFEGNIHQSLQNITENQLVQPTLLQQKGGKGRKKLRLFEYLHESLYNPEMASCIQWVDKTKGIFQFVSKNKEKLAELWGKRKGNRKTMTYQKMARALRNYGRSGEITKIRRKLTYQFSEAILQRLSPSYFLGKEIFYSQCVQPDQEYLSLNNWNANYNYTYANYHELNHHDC
To be noted: protein: recombinant; tags: N-terminal GST; dsDNA, one strand shown. The method, boiled down:
as §1

Another assay addresses ELF4 (Homo sapiens, UniProt Q99607 1-663). Particulars: protein: recombinant; tags: N-terminal GST; dsDNA, one strand shown. The essentials:
as §1

For another assay, the target named is T9, ELK4 (Homo sapiens, UniProt P28324-2 1-405).
T9 sequence: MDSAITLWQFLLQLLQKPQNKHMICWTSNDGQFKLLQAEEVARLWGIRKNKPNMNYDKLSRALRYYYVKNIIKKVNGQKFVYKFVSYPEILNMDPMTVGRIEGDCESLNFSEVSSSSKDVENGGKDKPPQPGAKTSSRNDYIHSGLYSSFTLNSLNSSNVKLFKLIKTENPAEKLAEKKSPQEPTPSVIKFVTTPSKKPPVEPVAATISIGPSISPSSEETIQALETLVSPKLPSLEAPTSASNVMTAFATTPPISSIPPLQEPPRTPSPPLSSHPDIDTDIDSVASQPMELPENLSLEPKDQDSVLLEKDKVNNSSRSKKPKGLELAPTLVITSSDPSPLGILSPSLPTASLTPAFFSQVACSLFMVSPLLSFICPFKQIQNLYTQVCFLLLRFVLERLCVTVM
Particulars: protein: recombinant; tags: N-terminal GST; dsDNA, one strand shown. The method, boiled down:
as §1

In a further assay the target is T10, ETV2 (Homo sapiens, UniProt O00321 1-342).
T10 sequence: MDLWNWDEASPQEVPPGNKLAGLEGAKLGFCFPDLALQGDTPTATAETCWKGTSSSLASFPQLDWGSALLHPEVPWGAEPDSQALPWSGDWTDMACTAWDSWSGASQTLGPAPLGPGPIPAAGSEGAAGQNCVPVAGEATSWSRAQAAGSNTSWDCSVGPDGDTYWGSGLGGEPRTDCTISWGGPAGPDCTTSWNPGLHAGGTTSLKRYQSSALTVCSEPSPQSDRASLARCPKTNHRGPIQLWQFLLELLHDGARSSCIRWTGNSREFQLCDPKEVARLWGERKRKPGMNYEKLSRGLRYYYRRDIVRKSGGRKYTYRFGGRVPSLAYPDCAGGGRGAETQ
To be noted: protein: recombinant; tags: N-terminal GST; dsDNA, one strand shown. The essentials:
as §1

For a further assay, the target named is T11, ELF3 (Homo sapiens, UniProt P78545 1-371).
T11 sequence: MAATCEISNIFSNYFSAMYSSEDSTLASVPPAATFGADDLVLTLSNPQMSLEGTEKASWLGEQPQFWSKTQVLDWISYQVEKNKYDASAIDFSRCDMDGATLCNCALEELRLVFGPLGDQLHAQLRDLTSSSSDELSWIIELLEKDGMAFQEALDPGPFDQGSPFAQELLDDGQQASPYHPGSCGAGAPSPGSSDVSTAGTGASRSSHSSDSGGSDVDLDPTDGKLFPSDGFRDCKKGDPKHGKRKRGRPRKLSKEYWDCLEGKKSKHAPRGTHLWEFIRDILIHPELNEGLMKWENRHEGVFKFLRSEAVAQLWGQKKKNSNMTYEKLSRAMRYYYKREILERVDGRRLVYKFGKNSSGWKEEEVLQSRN
To be noted: protein: recombinant; tags: N-terminal GST; dsDNA, one strand shown. The method, boiled down: as §1

A further assay concerns the target CRX (Homo sapiens, UniProt O43186 1-299). To be noted: protein: recombinant; tags: N-terminal GST; dsDNA, one strand shown. The essentials: as §1
The target in a further assay is ETV1 (Homo sapiens, UniProt P50549 1-477). To be noted: protein: recombinant; tags: N-terminal GST; dsDNA, one strand shown. The essentials: as §1
Chain of ETV1 (P50549 whole entry): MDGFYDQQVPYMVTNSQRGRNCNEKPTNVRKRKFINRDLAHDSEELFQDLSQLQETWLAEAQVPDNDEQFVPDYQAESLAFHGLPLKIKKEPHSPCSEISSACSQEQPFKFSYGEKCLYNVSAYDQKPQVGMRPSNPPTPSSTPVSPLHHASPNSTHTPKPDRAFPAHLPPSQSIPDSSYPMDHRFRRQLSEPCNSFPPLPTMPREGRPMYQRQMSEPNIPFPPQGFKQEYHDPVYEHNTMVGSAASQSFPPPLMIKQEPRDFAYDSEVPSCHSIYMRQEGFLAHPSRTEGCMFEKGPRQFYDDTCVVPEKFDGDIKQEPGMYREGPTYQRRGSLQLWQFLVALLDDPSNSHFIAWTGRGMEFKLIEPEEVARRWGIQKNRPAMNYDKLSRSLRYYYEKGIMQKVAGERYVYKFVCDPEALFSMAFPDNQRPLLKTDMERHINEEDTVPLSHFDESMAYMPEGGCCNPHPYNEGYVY

Chain of ELF1 (P32519 whole entry): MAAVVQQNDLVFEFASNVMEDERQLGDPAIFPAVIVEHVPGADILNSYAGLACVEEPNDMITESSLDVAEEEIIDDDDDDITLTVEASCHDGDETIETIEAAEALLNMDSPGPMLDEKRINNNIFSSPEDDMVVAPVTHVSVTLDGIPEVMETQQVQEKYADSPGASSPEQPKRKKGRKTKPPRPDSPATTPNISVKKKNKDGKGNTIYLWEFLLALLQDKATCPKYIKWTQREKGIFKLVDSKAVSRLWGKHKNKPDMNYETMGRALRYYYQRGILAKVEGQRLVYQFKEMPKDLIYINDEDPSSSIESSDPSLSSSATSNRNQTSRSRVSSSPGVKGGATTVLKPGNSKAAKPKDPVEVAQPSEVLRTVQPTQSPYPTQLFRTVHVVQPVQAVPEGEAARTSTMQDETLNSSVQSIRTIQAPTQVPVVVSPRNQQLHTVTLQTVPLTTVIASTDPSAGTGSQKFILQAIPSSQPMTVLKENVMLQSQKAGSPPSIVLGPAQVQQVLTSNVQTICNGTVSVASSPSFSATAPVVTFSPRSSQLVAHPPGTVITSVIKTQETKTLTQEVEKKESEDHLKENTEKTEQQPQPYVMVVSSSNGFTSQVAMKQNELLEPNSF
Chain of HSF1 (Q00613 whole entry): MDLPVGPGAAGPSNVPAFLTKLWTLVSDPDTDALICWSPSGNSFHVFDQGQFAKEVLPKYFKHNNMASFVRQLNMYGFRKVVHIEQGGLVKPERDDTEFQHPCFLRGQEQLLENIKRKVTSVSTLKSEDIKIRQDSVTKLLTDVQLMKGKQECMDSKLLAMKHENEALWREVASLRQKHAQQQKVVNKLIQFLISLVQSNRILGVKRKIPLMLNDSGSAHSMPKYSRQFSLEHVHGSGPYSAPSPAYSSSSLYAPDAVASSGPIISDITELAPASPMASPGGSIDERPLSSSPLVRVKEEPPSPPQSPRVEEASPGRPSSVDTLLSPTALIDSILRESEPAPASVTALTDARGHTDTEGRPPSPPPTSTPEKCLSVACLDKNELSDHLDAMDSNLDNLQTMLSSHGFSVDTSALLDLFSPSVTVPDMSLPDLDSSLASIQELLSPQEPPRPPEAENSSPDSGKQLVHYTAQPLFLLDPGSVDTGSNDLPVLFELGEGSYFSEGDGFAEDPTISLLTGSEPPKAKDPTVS
Chain of ELF4 (Q99607 whole entry): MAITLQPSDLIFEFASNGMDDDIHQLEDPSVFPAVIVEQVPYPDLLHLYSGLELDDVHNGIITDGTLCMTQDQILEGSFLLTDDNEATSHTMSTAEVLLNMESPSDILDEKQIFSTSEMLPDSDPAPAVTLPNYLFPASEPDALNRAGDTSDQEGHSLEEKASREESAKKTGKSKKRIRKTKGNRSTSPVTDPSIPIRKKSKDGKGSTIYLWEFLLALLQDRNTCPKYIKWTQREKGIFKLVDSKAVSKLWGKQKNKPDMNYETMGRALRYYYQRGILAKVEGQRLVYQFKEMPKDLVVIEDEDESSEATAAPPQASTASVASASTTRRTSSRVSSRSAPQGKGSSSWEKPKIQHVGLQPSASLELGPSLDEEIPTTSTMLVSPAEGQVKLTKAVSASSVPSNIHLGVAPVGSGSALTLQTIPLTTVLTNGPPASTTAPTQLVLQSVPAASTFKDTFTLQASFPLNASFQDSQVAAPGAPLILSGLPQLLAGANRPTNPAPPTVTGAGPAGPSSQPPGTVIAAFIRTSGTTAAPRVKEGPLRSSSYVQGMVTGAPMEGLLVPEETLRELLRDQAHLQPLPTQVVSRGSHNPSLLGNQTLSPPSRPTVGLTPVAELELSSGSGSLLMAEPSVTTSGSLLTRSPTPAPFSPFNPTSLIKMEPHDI
Chain of CRX (O43186 whole entry): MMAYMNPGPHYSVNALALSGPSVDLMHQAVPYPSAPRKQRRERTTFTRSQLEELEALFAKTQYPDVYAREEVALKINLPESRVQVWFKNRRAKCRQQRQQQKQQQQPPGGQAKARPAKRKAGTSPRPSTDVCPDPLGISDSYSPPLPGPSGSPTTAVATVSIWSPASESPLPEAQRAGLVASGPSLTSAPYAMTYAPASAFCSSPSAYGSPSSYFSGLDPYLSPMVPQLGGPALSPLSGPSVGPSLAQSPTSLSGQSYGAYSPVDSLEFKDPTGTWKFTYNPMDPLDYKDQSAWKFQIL

In the case of ATCACT, the binding signal is 1.19 fold enrichment (6-mer frequency, TF over GST control) in the assay with FLI1; 1.16 fold enrichment (6-mer frequency, TF over GST control) with ELK1; 1.19 fold enrichment (6-mer frequency, TF over GST control) in the assay with GABPA; 1.28 fold enrichment (6-mer frequency, TF over GST control) in the assay with ERG; 1.34 fold enrichment (6-mer frequency, TF over GST control) with ELF1; 1.15 fold enrichment (6-mer frequency, TF over GST control) with EHF. The binding signal with SPI1 is 1.32 fold enrichment (6-mer frequency, TF over GST control); with SPIB it was 1.38 fold enrichment (6-mer frequency, TF over GST control); in the assay with ELK3, 1.18 fold enrichment (6-mer frequency, TF over GST control); in the assay with FEV, 1.25 fold enrichment (6-mer frequency, TF over GST control); in the assay with ETV5, 1.2 fold enrichment (6-mer frequency, TF over GST control); with HSF1, 1.14 fold enrichment (6-mer frequency, TF over GST control). Further, the binding signal is 1.34 fold enrichment (6-mer frequency, TF over GST control) in the assay with SPIC; 1.23 fold enrichment (6-mer frequency, TF over GST control) in the assay with ELF4; 1.45 fold enrichment (6-mer frequency, TF over GST control) in the assay with ELK4; 1.29 fold enrichment (6-mer frequency, TF over GST control) with ETV2; 1.35 fold enrichment (6-mer frequency, TF over GST control) in the assay with ELF3; 1.29 fold enrichment (6-mer frequency, TF over GST control) in the assay with CRX. Also, in the assay with ETV1, the binding signal is 1.2 fold enrichment (6-mer frequency, TF over GST control).

The values are drawn from article PMC7862700, “An all-to-all approach to the identification of sequence-specific readers for epigenetic DNA modifications on cytosine”.
